In ChEMBL document CHEMBL3988442, “University of Dundee, Small-Polar-MMV Screening Library” (2021):

Target: AMP-activated protein kinase, AMPK (Homo sapiens) (UniProt P54646+O43741+P54619+Q9UGJ0+Q9Y478+Q13131+Q9UGI9)
Test: AMP-dependent Kinase enzyme assay. An in vitro enzyme assay that detects ADP turnover that is directly proportional to AMPK activity. This uses naive AMPK that is activated during the assay with MK-8722
Type: functional
Parameters: scale not given: direction of the effect not stated beside the values
Conditions: 30 µM

Compound | Percent Effect [%]
O=C(c1cscn1)N1C[C@@H]2[C@@H](C1)OCC(=O)N2CC1CCCC1 | 1.15
CN(CC(F)(F)F)C(=O)C1CSCN1C(=O)OC(C)(C)C (stereo not given) | -4.74
Cc1nc(C2CCCN(C(=O)c3ccco3)C2)no1 (stereo not given) | 1.16
Cn1ccc(C(=O)N2CCN(c3cc(C#N)ccn3)CC2)cc1=O | -11.9
CC(=O)N1CCOCC2(CCN(Cc3ccc(C)s3)CC2)C1 | -5.5
CCc1cccc(N2CCC(NC(=O)c3cc[nH]n3)CC2)c1 | 8.15
C[S+]([O-])c1nncn1CC(=O)c1ccc(Cl)c(Cl)c1 (stereo not given) | -4.71
Cn1ccc(C(=O)N2CCN(c3ncccn3)CC2)cc1=O | 33.6
Cc1nccn1-c1cccc(C2CCCN(C3CCCCC3)C2)n1 (stereo not given) | 3.56
CC(C)N1CCOCC2(CN(Cc3nccs3)CCO2)C1 (stereo not given) | -4.7
Cc1ccc2c(c1)OCCCC2NCc1nnc2n1CCCCC2 (stereo not given) | -4.22
NC(=O)c1csc(C(=O)N2CCCC(n3ccnc3)C2)c1 (stereo not given) | 5.04
Cc1cc(CN(C)C(=O)C2CCCN(C(=O)c3cccs3)C2)no1 (stereo not given) | 1.53
CS(=O)(=O)NCCNC(=O)C1(c2cccc(Cl)c2)CC1 | -4.76
CC(C)CCN1CCN(Cc2nc(C3CC3)no2)CC1 | 1.67
Cc1nnc2n1CCN(Cc1csc(-c3ccc(F)cc3)n1)C2 | -2.56
Cc1cc(NC(=O)NCC(C)O)n(C)n1 (stereo not given) | -8.37
O=C(c1cccc(NCCO)c1)N1CCOCC1 | -9.18
CNc1cc(C)nc(C2CN(Cc3ccc(C)nc3)CCO2)c1 (stereo not given) | 9.63
Cc1ccc(CNC(=O)NCc2cccnc2N(C)C)s1 | 7.34

Compound | Percent Effect [%]
CN(CCN1CCOCC1)C(=O)CCc1cccc(Cl)c1 | -2.72
CCC(=O)NCCc1cc(N2CCN(C(C)=O)CC2)nc(C2CC2)n1 | 12.6
Cc1cc(NC(=O)NCc2cccnc2OC(C)C)n(C)n1 | 1.26
CC(C)CCC(C)NC(=O)c1ccc(OCC(N)=O)cc1 (stereo not given) | -4.08
CN(C)C(=O)COC[C@]12COC[C@H]1CN(Cc1ccoc1)C2 | -3.89
O=C(COCc1nc(-c2ccncc2)no1)N1CCCCCC1 | -3.82
CCN(CC)C(=O)CCNC(=O)Cc1nc(-c2ccco2)oc1C | -3.57
O=C1COc2c(cccc2C(=O)N2CCCCC2Cn2cccn2)N1 (stereo not given) | 2.71
CCN1CCCC1CN(CCN(C)C)S(=O)(=O)c1ccc(C#N)cc1 (stereo not given) | -10.9
Cc1nsc(N2CCCN(c3nc(C4CC4)ns3)CC2)n1 | 9.09
Cc1nc(CC(=O)N2CCCCC2c2ccn3ccnc3n2)cs1 (stereo not given) | 11.6
CN(Cc1ccc(F)cc1)CC1(O)CCN(C(=O)c2ccccc2)C1 (stereo not given) | 9.4
Cc1nc(NC(=O)CN2CCc3c(nc(C(C)C)n3C)C2)sc1C | -2.02
Cc1cccc(-c2ccc3nc(C4CCN(CC5CC5)CC4)nn3c2)c1 | -2.67
CC(O)CN1CCC(CNCc2c[nH]nc2C(C)(C)C)CC1 (stereo not given) | -5.82
FC(F)(F)Cc1noc(CN2CCCC2c2noc(C3CC3)n2)n1 (stereo not given) | -5.95
COc1c(C2CCCN2CC(=O)Nc2cc(C)no2)c(C)nn1C (stereo not given) | -3.77
CCN(Cc1ccc2c(c1)OCCO2)S(=O)(=O)N(C)C(C)C | 3.89
CN(Cc1cccc(F)c1)C(=O)CN1CCCCC1Cn1cncn1 (stereo not given) | -0.897
Cc1nc(CN2CCCC2c2ccsc2)nc2ccccc12 (stereo not given) | 3.32
